DT40 TDP1 CPT: growth inhibition of DT40 Tdp1-/-;hTDP1 cells with camptothecin (screen for TDP1 inhibitors); chicken DT40 Tdp1-/-;hTDP1 cells + 20 nM CPT, ATP luminescence, 48 h; 420,000 compounds, 12% hits; AID 686979; Potency, µM (doses to about 46.2 µM), for the others: at the highest dose activity change, negative = growth inhibition, actives largely listed as inhibitors; also: potency is read from the fitted curve at half-maximal effect; nearly all actives have a fitted effect of over 55% in size
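Chicken DT40 Tdp1-/- cells complemented with human TDP1, 400 cells/well, exposed to compounds plus 20 nM camptothecin for at least 48 h at 37 C; viability read as ATP content by CellTiter-Glo luminescence.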
DT40 TDP1 no CPT: qHTS for Inhibitors of human tyrosyl-DNA phosphodiesterase 1 (TDP1): qHTS in cells in absence of CPT; Potency, µM (top dose mostly 46.2 µM), for inactives: top-dose activity change, negative = growth inhibition, actives largely listed as inhibitors; AID 686978, 2013; 420,000 compounds, 15% hits; DT40 Tdp1-/- hTDP1 cells, no CPT, ATP luminescence, 48 h; also: potency is read from the fitted curve at half-maximal effect; nearly all actives have a fitted effect of over 55% in size
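Luminescent ATP content (CellTiter-Glo) served as the growth readout. Knockout chicken DT40 cells expressing human TDP1 were exposed to compounds without camptothecin for a minimum 48 hr at 37 °C.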
IL1B secr inh: inflammasome signaling inhibition, IL-1 beta readout; activity change, % at 57.5 µM; THP-1 LPS/ATP IL-1B secretion, AlphaLISA, 16 h; hits give low values; 360,000 compounds, 4.7% hits; AID 743279; in the data active = activity change below about -50%; inconclusive = mostly about -30% to -49%
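Secreted IL-1B measured by AlphaLISA bead assay after 16 h compound exposure of THP-1 cells; compounds (final up to 57.5 uM) added 1 h before LPS (250 ng/mL) and ATP (1.25 mM) stimulation; lower signal means less secretion.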
HT1080 IDH1KD tx: HT-1080 IDH1 knockdown cell toxicity (counter line); 360,000 compounds, 2% hits; HT-1080 IDH1 knockdown viability, ATP luminescence, 48 h; Potency, µM (titrated, usually from 46.1 µM), without a hit: at the top dose activity, negative = toxicity, hits mostly cytotoxic;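 also: potency is read from the fitted curve at half-maximal effect; 0% = DMSO wells and -100% = cell-free medium wells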
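Viability of IDH1-knockdown HT-1080 fibrosarcoma cells was assessed by CellTiter-Glo after 48 h at 37 °C with titrated compound; concentration-effect curves were classified by fit quality and response size.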
HT1080-NT tox: kills 2HG-producing HT-1080-NT fibrosarcoma cells; 360,000 compounds, 1.6% hits; Potency, µM (top dose mostly 46.1 µM), without a hit: top-dose activity, negative = less viability, usual class: cytotoxic; HT-1080-NT fibrosarcoma viability, CellTiter-Glo ATP luminescence, 48 h;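 also: NT is the 2HG producing partner of a matched IDH1 knockdown line; potency is read from the fitted curve at half-maximal effect; 0% = DMSO-treated cells and -100% = media-only wells without cells; nearly all actives have a fitted effect of over 55% in size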
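Viability by CellTiter-Glo luminescence after 48 h compound exposure at 37C of HT-1080-NT cells (750/well, RPMI, 5% FBS). % activity scaled between DMSO wells and medium-only wells, then curve-fitted and categorized by curve class.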
ELG1 repair inh: inhibitors of ELG1-dependent DNA repair in HEK293T cells. Potency, µM (top dose mostly 46.1 µM), inactives show at the highest dose activity change, negative = inhibition, usual class: inhibitors. 330,000 compounds, 2.3% hits. HEK293T ELG1-luciferase reporter, luminescence, 16 h; DNA damage induced by 5-fluorouridine; also: potency is read from the fitted curve at half-maximal effect; nearly all actives have a fitted effect of over 55% in size
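In this reporter screen, reduction of luminescence relative to DMSO vehicle indicated activity. Compounds and 5-fluorouridine were added together to 2,000 cells per well, incubated for 16 hr at 37 °C, then developed with ONE-Glo.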
* marks the source's active call; other numbers are inactive results; ? = inconclusive; · = not tested or not shown. This is a sample that favours compounds with a hit; in the whole collection about 19% have one here. Unless noted, calls follow the shape of the dose curve; as a rule, active = well fitted curve in the direction sought with a large enough effect; inconclusive = small, poorly fitted or top-dose-only effect, or another doubt; inactive = no such curve, though single readings can be large; an effect the other way counts as inactive or inconclusive. Unless noted, % is scaled to controls: 0 for no effect and ±100 for the full control effect.

SMILES	DT40 TDP1 CPT	DT40 TDP1 no CPT	IL1B secr inh	HT1080 IDH1KD tx	HT1080-NT tox	ELG1 repair inh
CCCCCCCOC(=O)C[N+](C)(C)CCOC1CC2CCC1(C)C2(C)C (centres undefined)	1.46µM*	1.64µM*	-99.6*	18.4µM*	8.2µM*	?
O=C(CSc1nn(-c2ccc(F)cc2)c(=S)s1)N1CCN(C(=O)c2ccco2)CC1	-26.4%	-17.1%	-79.1*	-25.5%	-47.5%	?
COc1ccc(S(=O)(=O)N2CCOCC2)cc1NC(=O)c1cc2ccccc2o1	?	13µM*	-18.3	-3.3%	-12.3%	?
Cc1ccc(-n2[nH]c(C)c(C=Nc3ccc(Br)cn3)c2=O)cc1	?	?	20.9	-14.2%	-1.7%	-3.4%
CC(C)NC(=O)N1CCC2(CC1)CCN(C(=O)c1csnn1)CC2	21.3%	-3.8%	·	·	·	·
CN(C)c1ncc2nc(-c3ccc(F)cc3)c(=O)n(C3CC3)c2n1	-1.8%	0.0%	·	·	·	·
Cc1ccc(C)n1-c1nnc(N2CCC(C(=O)NCCCN3CC(C)CC(C)C3)CC2)s1 (centres undefined)	?	-18.4%	0.0	-15.7%	-6.5%	?
COC(CNS(=O)(=O)c1ccc(Cl)cc1)c1ccccc1 (centres undefined)	11.4%	-5.4%	-8.7	8.1%	7.2%	0.1%
CC1CCN(c2ccc3nnc(CCC(=O)Nc4cccc(F)c4)n3n2)CC1	?	?	0.0	21.9%	-0.3%	-1.4%
O=c1[nH]nc(Sc2ccccc2)c(=S)[nH]1	-15.9%	-27.5%	-4.8	8.3%	4.7%	·
COc1ccc(N2CCN(CC(O)COC(c3ccc(F)cc3)c3ccc(F)cc3)CC2)cc1 (centres undefined)	18.4µM*	29.1µM*	-11.6	-3.9%	?	?
CCOC(=O)c1cc(S(=O)(=O)N2CCN(C3CCCCC3)CC2)cn1C	-9.8%	0.4%	13.9	16.3%	17.3%	10.8%
Cc1c([N+](=O)[O-])cc(C(=O)Nc2ccc3ncccc3c2)cc1[N+](=O)[O-]	1.8%	-6.3%	2.7	13.4%	7.8%	0.0%
Cc1ccc2nc(COc3ccccc3NC(=O)c3ccc(F)cc3)cc(=O)n2c1	15.8%	-7.7%	·	·	·	·
CCCCCCOc1ccc(C(=N)N(CCCC)CCCC)c2ccccc12	4.22µM*	2.66µM*	·	·	·	·
COc1ccc(Br)cc1S(=O)(=O)Nc1cc(-c2cn3ccccc3n2)ccc1C	?	13µM*	·	·	·	·
CC(=O)c1ccc(C(=O)N(CCCN(C)C)c2nc3c(C)c(C)ccc3s2)cc1	18.4µM*	23.1µM*	·	·	·	·
CCc1nc2c(OCc3ccc(Cl)cc3Cl)cccn2c1N(C)C(=O)CC(C)C	?	6.51µM*	-52.7*	?	25.9µM*	·
COc1ccc(N(CC(=O)NCCSc2ccccn2)S(=O)(=O)c2ccccc2)c(OC)c1	?	20.6µM*	-11.6	8.2%	7.4%	-4.6%
Cc1ccc2sc(N(CCCN(C)C)C(=O)c3ccc(Br)s3)nc2c1C	?	?	-101.1*	13µM*	20.6µM*	?
C=CCNC(=O)/C(C#N)=C/c1c(N2CCN(c3cccc(Cl)c3)CC2)nc2c(C)cccn2c1=O	?	?	-5.0	16.9%	0.2%	-24.4%
CC(=O)N/C(=C\c1ccccc1)C(=O)OC(C)C(=O)Nc1ccccc1F (centres undefined)	-3.2%	-8.6%	-20.0	-0.2%	1.3%	7.8%
CCOc1ccccc1N1CC(c2nc3ccccc3n2CCCCOc2ccccc2)CC1=O (centres undefined)	-7.4%	-7.8%	·	·	·	·
Cc1ccc(OCCSc2nc3ncnc(N)c3[nH]2)cc1	8.2µM*	?	-7.6	-9.4%	-9.6%	-2.7%

Screening data (PubChem)
